# From PubChem BioAssay AID504433 (National Center for Advancing Translational Sciences (NCATS), 2011)
# Several values for one entry are separate records, joined by “and”; a condition that tells them apart may be missing. Equal entries are not always repeated. Inconclusive results are not listed. Unmarked numbers belong to inactive results. Activity calls are given as the source filed them. Calls come from the whole dose curve; as a rule, active = well fitted inhibition curve with a large enough effect; inconclusive = small, poorly fitted or top-dose-only effect; inactive = flat fitted curve, though single readings scatter.
# Experiment: Secondary Assay for lipid storage modulators: Cytotoxcity for probe SAR round 2
# Details: Drosophila S3 cells viability, CellTiter-Glo ATP luminescence, 24 h; series mostly up to 46.1 µM; activity change, negative = cytotoxicity: at the top concentration
# Description: NIH Molecular Libraries Probe Production Centers Network [MLPCN] NIH Chemical Genomics Center [NCGC] MLPCN Grant: 1 R03 MH085686-01 Assay Submitter (PI): Beller, Mathias; Max-Planck-Institut fur Biophysikalische Chemie, Germany. NCGC Assay Overview: Storing lipids as a reservoir for energy or the anabolism of elementary metabolites is a common feature of probably all cells and is conserved from bacteria to humans. The universal cellular lipid storage organelle is the so-called lipid storage droplet (LD). Although ubiquitous, LDs share a simple structure composed of a hydrophobic core that harbors the storage lipids, which is shielded by a droplet-specific phospholipid monolayer to which proteins are attached. The current model of LD biogenesis involves an incorporation of the lipid core into the membrane leaflets of the endoplasmic reticulum (ER) followed by a subsequent budding-like maturation of a LD, which ultimately pinches off. Once released, LD volume can increase by localized lipogenesis or fusion of existing droplet. Storage lipids are re-mobilized enzymatically by lipase activity. Lipase regulation in the adipocyte is heavily studied and involves multiple components including catecholamine signaling, the LD-associated proteins Perilipin and comparative gene identification (CGI-58) and at least two lipases named hormone sensitive lipase (HSL) and adipocyte triglyceride lipase (ATGL). LD regulation outside of the adipocyte is poorly understood and only few components are known. However, there is an urgent need to learn more about ectopic fat depots as mislocalized storage of lipids, for example in the liver or muscle, is an eminent health problem associated with insulin resistance or the metabolic syndrome. We developed a laser-scanning cytometer assay to enable 1,536-well screening and combined the results of the small molecules screen with an RNAi database based on lipid storage. The compound was tested here for cytotoxcity using CellTiter-Glo.
# Assay Protocol Summary: Cytotoxcity assay was performed with embryonic Drosophila S3 cells (Bloomington Drosophila Genomics Resource Center [DGRC]). We dispensed 4 uL of cells at 1.25 x 10^6 cells/mL into Greiner solid white 1,536-well plates with a bottle-valve solenoid-based dispenser (Aurora) to obtain 5,000 cells/well. A total of 23 nL of compound solution of different concentrations were transferred to the assay plates using a Kalypsys pin tool equipped with a 1,536-pin array containing 10-nL slotted pins (FP1S10, 0.457-mm diameter, 50.8 mm long; V&P Scientific). One microliter of oleic acid (400 uM) was added, and the plate was lidded with stainless steel rubber gasket lined lids containing pinholes. After 24 hrs of incubation at 24 degrees Celsius and 95% humidity, 4 uL of CellTiter-Glo (Promega) was added to the wells. Luminescence was detected on the Perkin Elmer ViewLux.
Compound,"activity change, negative = cytotoxicity [%]",Potency
CCOC(=O)C1CCN(C(=O)C(C)(C)NC(=O)Nc2cccc(-c3csc(C)n3)c2)CC1,-12.3,
O=C(NC1CCCc2c1cnn2-c1ccc(F)cc1F)c1cccs1 (configuration not stated),,5.6 µM (active)
CC(C)(NC(=O)Nc1ccccc1Cl)C(=O)N1CCC(C(=O)O)CC1,-14.9,
CCOC(=O)C1CCN(C(=O)C(C)(C)NC(=O)Nc2ccccc2Cl)CC1,-19,
CC(C)(C)OC(=O)NCCOCCOCCOc1ccc(-n2ncc3c2CCCC3NC(=O)c2ccccn2)cc1 (configuration not stated),,3.15 µM (active)
CCOC(=O)C1CCN(C(=O)C(C)(C)NC(=O)Nc2ccc(C#N)cc2)CC1,-23.1,
CCOC(=O)C1CCN(C(=O)C(C)(C)NC(=O)Nc2cccc(C(=O)OC)c2)CC1,-4.92,
CCOC(=O)C1CCN(C(=O)C(C)(C)NC(=O)Nc2ccc(N)cc2)CC1,-12,
CCOC(=O)C1CCN(C(=O)C(C)(C)NC(=O)Nc2ccc(N(C)C)cc2)CC1,-8.42,
CCOC(=O)C1CCN(C(=O)C(C)(C)NC(=O)Nc2cccc(OC)c2)CC1,-15.5,
CCOC(=O)C1CCN(C(=O)C(C)(C)NC(=O)Nc2ccc(OC)c(Cl)c2)CC1,-11.8,
O=C(NC1CCCc2c1cnn2-c1ccc(F)cc1F)c1ccccn1 (configuration not stated),,7.05 µM (active) and 11.2 µM (active)
O=C(N[C@H]1CCCc2c1cnn2-c1ccc(F)cc1F)c1ccccn1,-19.2,
CCOC(=O)C1CCN(C(=O)C(C)(C)NC(=O)Nc2ccc(CN3CCOCC3)cc2)CC1,-4.86,
CC(C)(C)OC(=O)NCCOCCOCCOc1cccc(-n2ncc3c2CCCC3NC(=O)c2ccccn2)c1 (configuration not stated),,5.6 µM (active)
O=C(NC1CCCc2c1cnn2-c1ccc(F)cc1F)c1ccccc1 (configuration not stated),,4.99 µM (active)
CCOC(=O)C1CCN(C(=O)C(C)(C)NC(=O)Nc2ccc3c(c2)CCC3)CC1,-14.7,
CCOC(=O)C1CCN(C(=O)C(C)(C)NC(=O)Nc2ccc3ccccc3c2)CC1,-17.5,
CCNC(=O)C1CCN(C(=O)C(C)(C)NC(=O)Nc2ccccc2Cl)CC1,-13.9,
CCOC(=O)C1CCN(C(=O)C(C)(C)NC(=O)Nc2ccc(Cl)cc2Cl)CC1,-16.8,
CCOC(=O)C1CCN(C(=O)C(C)(C)NC(=O)Nc2ccc(F)c(F)c2)CC1,-14.3,
CCN(CC)C(=O)C1CCN(C(=O)C(C)(C)NC(=O)Nc2ccccc2Cl)CC1,-15.3,
